Several values for one entry are separate records, joined by “and”; a condition that tells them apart may be missing. Identical values can stand only once. About 83,000 compounds went through this panel and 20% of them were active in at least one assay; those are over-represented in the sample as a whole.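 Step 1: grow cells in 96-well plates. Step 2: add test compound at a single concentration. Step 3: incubate 48 h. Step 4: record percent growth.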 Unmarked numbers belong to inactive results. Activity calls are given as the source filed them. The calls were made as follows: active = growth percent below 10; inactive = the rest.

The assay deals with MDA-MB-468 breast. Nature of the assay: NCI-60 one-dose screen, 48 h (100 = growth as untreated, 0 = no growth, -100 = all killed). The following applies: 10 µM unless noted.
As to `CCCCCCCCCCCC1N=C(N)N=C(N)N1c1cccc(Br)c1` (stereo not given), the growth was -92.7% (active).

In the case of `COc1ccc(OC)c(/C=C/[C@H]2O[C@@H](C)[C@H](O)[C@@H]2O)c1`, the growth was 114%.

`Cc1cn(C2CC(F)C(CO)O2)c(=O)[nH]c1=O` (stereo not given): the growth is 90.7%.

Turning to `OC(c1cc(-c2ccc(C(F)(F)F)cc2)nc(C(F)(F)F)c1)C1CCCCN1` (stereo not given), the growth is -88.4% (active) and -89.6% (active) and -76.3% (active).

With `Cc1ncsc1CCO`, the growth was 99.2% and 107%.

For `O=C(c1ccc(Cl)cc1)N1CCN(c2ccnc3cc(Cl)ccc23)CC1`, the growth was 72.7%.

For the compound `c1ccc(C(CC2=NCCCN2)c2ccccc2)cc1`, the growth was 102%.

Turning to `COc1ccc(C(=O)C(CN(C)C)c2ccc(OC)cc2)cc1` (stereo not given), the growth is 14.2%.

Consider `CCN1CCN(c2nc(NNC(=O)c3ccc(OC)cc3)nc(N3CCN(C(c4ccccc4)c4ccccc4)CC3)n2)CC1`, for which the growth was 10.7%.

As for `CC(C)C1CCC(C)C(C2(C#N)C(N)=NC(N)=C2C#N)C1=O` (stereo not given), the growth was 107%.

Consider `C#CCOC(=O)[C@]1(C)CCC[C@]2(C)[C@H]3C[C@H]4C(C(C)C)=C[C@]3(CC[C@H]21)[C@@H]1C(=O)CCC(=O)[C@@H]14`, for which the growth was 78%.

Turning to `O=c1oc2c(C(F)(F)F)cccc2cc1-c1csc(Nc2ccc(OCCF)cc2)n1`, the growth was 5.55% (active).

As for `Fc1ccc(C2CC(c3cccc(Nc4ccncc4)c3)=NN2c2cc(Cl)cc(Cl)c2)cc1` (stereo not given), the growth is 37.6%.

`O=C1C=CC(=O)c2c1nc1n2CCCC1`: the growth was 90.2%.

Take `C[C@]12C=CC(=O)C=C1[C@@H](F)C[C@@H]1[C@@H]2[C@@H](O)C[C@@]2(C)[C@H]1CC[C@]2(O)C(=O)CO`: the growth is 123%.

On to `COc1ccc(S(=O)(=O)Nc2cc(Sc3cccc4cccnc34)c(O)c3ccccc23)cc1`, for which the growth is -39.6% (active).

Consider `COc1ccc(-n2cnc3c(sc4ncc(Cl)cc43)c2=O)cc1`, for which the growth is 93.1%.

On to `CC[C@]1(O)C[C@@H]2CN(CCc3c([nH]c4ccccc34)[C@@](C(=O)OC)(c3cc4c(cc3OC)N(C)[C@H]3[C@@](O)(C(N)=O)[C@H](O)[C@]5(CC)[C@@H]6C[C@@H]6CN6CC[C@]43[C@@H]65)C2)C1`, for which the growth was 43.8%.

Take `Cc1ccc(O)c(NC(=O)c2ccc(CNc3ccnc(C(F)(F)F)c3)cc2)c1`: the growth was 76.4%.

With `COc1cccc(O)c1O`, the growth is 86.7%.

As for `CCN(CC)CCCCNc1c2ccc(Cl)cc2nc2ccc(OC)cc12`, the growth was -42.7% (active).

Take `CC(C)C1=NOC(=O)C1=Cc1cn(-c2ccco2)nc1-c1ccccc1`: the growth is 54%.

As to `COc1cc(OC)c(S(N)(=O)=O)cc1C(=O)/C=C/c1ccc(Cl)cc1`, the growth is -57.8% (active).

For `NC(=O)c1cc(Br)ccc1NC(=O)/C=C/c1ccccc1`, the growth was 27.8%.

Consider `Cn1c(C(N)=O)cc2c1-c1nc(NC3CCCCC3)ncc1CCC2`, for which the growth is 93.7%.

Regarding `O=[N+]([O-])c1ccc2c(c1)S(=O)c1cc([N+](=O)[O-])ccc1N2`, the growth is 94.8%.

In the case of `O=C(NCCNc1cc(-c2cn(-c3ccccc3)nc2-c2cccc(O)c2)ccn1)Nc1ccc(Cl)c(C(F)(F)F)c1`, the growth was 17.5%.

With `CN1CCOCCN(C)Cc2ccc3ccc(cc3c2)CN(C)CCOCCN(C)Cc2ccc3ccc(cc3c2)C1`, the growth was 52.9%.

With `O=S(=O)(NCCCNc1cc(-c2cn(-c3ccccc3)nc2-c2cccc(O)c2)ccn1)c1ccc(F)cc1`, the growth is -1.5% (active).

As to `COc1cc(N)c2ncccc2c1Cl`, the growth is 103%.

As for `O=C1/C(=C\c2cn(Cc3ccccc3)c3ccc(Br)cc23)c2ccccc2N1c1c(Cl)cccc1Cl`, the growth is 84.1%.

On to `CCN(CC)c1ccc(C(=O)c2ccc(N(CC)CC)cc2)cc1`, for which the growth was -36% (active).

With `CCOC(=O)c1cocc1C(=O)O`, the growth was 103%.

`N#CSc1c[nH]c2cccc(/C=C/C(=O)/C=C(O)/C=C/c3cccc4[nH]cc(SC#N)c34)c12`: the growth was -55.8% (active).

In the case of `N#Cc1c(-c2cccc(F)c2)cc(-c2ccc(Br)s2)[nH]c1=O`, the growth is 82.1%.

As to `COc1ccc(/C=C/C(=O)Nc2ccc(-c3nc4ccc(OC)cc4s3)cc2)cc1`, the growth is 67.2%.

In the case of `CCCCOc1ccc(NC(=O)Nc2nnc(C)s2)cc1`, the growth was 103%.

With `CCCCC(CC)OC(=O)C(Br)CC` (stereo not given), the growth is 106%.

On to `O=C(Nc1cccnc1Nc1ccc(F)cc1)c1cn(Cc2cccc(Oc3ccccc3)c2)nn1`, for which the growth is 63.5%.

As to `COc1cc2c(c(OC)c1OC)C(=O)CC(c1cccc(C(=O)Nc3ccc(Br)cc3)c1)O2` (stereo not given), the growth was 30.5%.

(Values after PubChem BioAssay (NCI).)
